# Data: PubChem BioAssay AID2685 (National Center for Advancing Translational Sciences (NCATS), 2010)
# In all, about 320,000 compounds went through this assay and about 2,100 (0.66%) were called active. Not shown: some 53% with an inconclusive outcome. Calls come from the whole dose curve; as a rule, active = well fitted inhibition curve with a large enough effect in the signal ratio, with a control signal flat (not every such curve was filed as active); inconclusive = small, poorly fitted or top-dose-only effect, or effect the other way, or a change in a side signal; inactive = flat fitted curve, though single readings scatter; the % refers to the signal ratio. The sample as a whole holds a higher share of actives than the screen did.
# Experiment: qHTS Assay for Lipid Storage Modulators in Drosophila S3 Cells;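 for cell number change: cells counted by Cell Tracker Red CMTPX staining in the red channel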; for lipid storage change, negative = inhibition: % is set by controls: 0 for no effect and ±100 for the full control effect
# Conditions: BODIPY lipid droplet fluorescence, 18-24 h, cells fed with added oleic acid; cell number change: measured here: cell count max response; series mostly up to 46.1 µM; lipid storage change, negative = inhibition: at the top concentration
# Summary of the method: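 Drosophila S3 cells got compounds at several concentrations plus oleic acid (400 uM solution). Laser-scanning cytometry with 488 nm excitation read lipid droplets at 500-530 nm and cells at 575-640 nm. Percent activity was relative to 20 uM Triacsin C.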
# Potency is the fitted concentration of half-maximal effect.
SMILES,Potency,cell number change,"lipid storage change, negative = inhibition",outcome
CC1CCC(=O)N(CCSc2ccccc2)CC1 (stereo not given),,,-4% (inactive),
CCn1cc(C2=NOC(C(=O)Nc3ccc4c(c3)OCO4)C2)c(C)n1 (stereo not given),7.31 µM (active),-25.4%,,
Cc1ccc(CSCCNS(=O)(=O)c2ccc([N+](=O)[O-])cc2)cc1,,,15.8% (inactive),
Cc1ccc(SCC(=O)OCc2csc(CC(=O)Nc3ccccc3C)n2)cc1C,,-3.61%,12.3% (inactive),
CCN1C(=O)[C@H]2[C@@H](c3ccc(-c4ccc5c(c4)OCO5)cc3)N3CCC[C@@]3(C(=O)OC)[C@H]2C1=O,,-27.4%,13.4% (inactive),
CCCNC(=O)Cn1cnc2sc(C(=O)N3CCN(CCC)CC3)c(C)c2c1=O,32.6 µM (active),-2.16%,,
CC(=O)Nc1ccc(NC2=CC(=O)c3ccccc3C2=O)cc1,,4.49%,6.65% (inactive),
O=C(C1=C[C@@H](c2coc3ccccc3c2=O)C[C@@H](OCCCCO)O1)N1CCN(Cc2ccc3c(c2)OCO3)CC1,,-4.69%,-7.19% (inactive),
CN(C(=O)c1ccc(S(=O)(=O)N2CCCC2)cc1)C1CCCCC1,,-9.06%,,inactive
CCOC(=O)c1ccc(NC(=O)c2nc[nH]c2C(=O)N2CCc3ccccc3C2)cc1,,9.14%,13.6% (inactive),
CC1CN(C(=O)COC(=O)c2ccc(NC(=O)CC#N)cc2)CC(C)O1 (stereo not given),,-23.4%,1.66% (inactive),
Cc1ccccc1NS(=O)(=O)c1cc2c3c(c1)C(C)C(=O)N3CCC2 (stereo not given),,,23.9% (inactive),
O=C(O)c1cccc(NC(=O)C2CC(=O)N(Cc3ccccc3)C2)c1 (stereo not given),4.61 µM (active),-0.647%,,
COc1ccc(NC(=O)CSc2nc3scc(C)c3c(=O)[nH]2)cc1,,11.6%,19.3% (inactive),
COC(=O)c1cc(C(=O)OCC(=O)NCc2cccs2)cc([N+](=O)[O-])c1,,-8.04%,-3.38% (inactive),
CC(=O)NC12CC3CC(C1)CC(C(=O)Nc1nc4c(C)cccc4s1)(C3)C2,5.8 µM (active),-14.2%,,
O=C(Cc1cccs1)NCCn1ccc2ccccc21,,,17.3% (inactive),
CCO[C@@H]1OC(C(=O)N2CCN(Cc3ccc4c(c3)OCO4)CC2)=C[C@H](c2ccc3c(c2)OCO3)[C@H]1CCCO,,,,inactive
C=CCN1C(=O)C2(OCCCO2)c2cc(Cl)ccc21,4.11 µM (active),7.73%,,
Cc1cc(OC(C)C(=O)NNC(=O)Nc2ccc(F)cc2F)cc(C)c1Cl (stereo not given),,12.3%,-7.22% (inactive),
CCN(CC)C(=O)c1oc2ccc(S(=O)(=O)N3CC(C)CC(C)C3)cc2c1C (stereo not given),0.58 µM (active),13.1%,,
O=C(CSc1nc2ccccc2s1)N1c2ccccc2Sc2ccccc21,,-7.47%,-19.3% (inactive),
CCOC(=O)Cc1csc(NC(=O)c2ccc(F)cc2)n1,,5.42%,0.5% (inactive),
CCCCc1c(O)nc(SCC(=O)Nc2cccc3ccccc23)n(-c2ccccc2OC)c1=O,20.6 µM (active),14.5%,,

SMILES,Potency,cell number change,"lipid storage change, negative = inhibition",outcome
O=C(NCC1COc2ccccc2O1)c1cccc(S(=O)(=O)N2CCOCC2)c1 (stereo not given),,-18%,-2.13% (inactive),
O=C(N/N=C/c1sc(N2CCOCC2)nc1-c1ccccc1)c1cccc(S(=O)(=O)N2CCCC2)c1,,111%,,inactive
CCc1ccc(N2CC(C(=O)Nc3nc4ccc(S(C)(=O)=O)cc4s3)CC2=O)cc1 (stereo not given),2.31 µM (active),-21.1%,,
CC(=O)NC(CC(=O)OC(C)C(=O)Nc1ncc(Cl)cc1Cl)c1ccccc1 (stereo not given),,,,inactive
COC(=O)c1ccccc1NC(=O)c1cccnc1,,10.2%,-6.62% (inactive),
OCCC1CN(Cc2cnc(-c3ccccc3)s2)CCN1Cc1ccccc1 (stereo not given),,-2.24%,-1.73% (inactive),
CN1CCC(N2CCCC(C(=O)O)C2)CC1 (stereo not given),6.51 µM (active),6.8%,,
CS(=O)(=O)NCCCNc1ccc(C(F)(F)F)cc1[N+](=O)[O-],,2.05%,-1.44% (inactive),
Cc1ccc(NC2CCCN(C(=O)CN3C(=O)c4ccccc4C3=O)C2)cc1C (stereo not given),,5.05%,18.6% (inactive),
O=C1COc2ccc(C(=O)CSc3ccccc3C(=O)O)cc2N1,,8.27%,,inactive
COc1ccc(-c2cn[nH]c2-c2ccc(OCC(=O)NN)cc2O)cc1OC,,12.9%,4.99% (inactive),
O=C(Cc1ccccc1[N+](=O)[O-])NCCc1ccc(F)cc1,,16.5%,-14.2% (inactive),
O=C(CCCCC(=O)NCCCc1ccccc1)NCCCc1ccccc1,20.6 µM (active),-16.3%,,
O=C(c1ccccc1)N1CCN(C2CCCCC2)CC1,,7.93%,2.03% (inactive),
COc1ccc(C(=O)/C=C/c2ccc(O)cc2)cc1,,-17.3%,,inactive
COc1ccc(CCNC(=O)C2CC=CCC2C(=O)O)cc1 (stereo not given),,23.9%,,inactive
Cc1ccsc1/C=N/n1cnnc1,,4.23%,,inactive
O=C(N/C(=C\c1ccccc1)C(=O)N1CCCCC1)c1ccc(Br)o1,,0.343%,,inactive [at 0.369 µM]
O=C(NCCOc1nc(N2CCCCC2)nc(N2CCCCC2)n1)Nc1ccccc1,,0.327%,-1.62% (inactive),
CC[C@@H](C)[C@@H](C(=O)N1CCN(C(=O)OC(C)(C)C)CC1)n1cc(CCCN=C(NC(=O)OC(C)(C)C)NC(=O)OC(C)(C)C)nn1,,-5.51%,-15.3% (inactive),
CCCCNC(=O)COc1ccccc1C(=O)c1cc(C#N)c(=O)n(CCOC)c1,,1.51%,8.97% (inactive),
CCOC(=O)C1CCCCN1Cc1ccc(F)c(Br)c1 (stereo not given),,-23.6%,2.46% (inactive),
CCOc1ccccc1-n1c(SCC(=O)N2CCOCC2)nnc1-c1ccccn1,,1.75%,3.34% (inactive),
Cc1ccc(C(c2sc3ncnn3c2O)N2CC(C)CC(C)C2)cc1 (stereo not given),,-0.62%,-14% (inactive),

SMILES,Potency,cell number change,"lipid storage change, negative = inhibition",outcome
CSC1=NC2(CCCCC2)C2=C(CCCC2)N1,5.8 µM (active),-4.54%,,
O=C(CSc1nnc(-c2cccnc2)n1CCN1CCCCC1)Nc1cccc(Cl)c1,,11.7%,0.818% (inactive),
Cc1ccc(S(=O)(=O)N2CCC(C(=O)NCc3ccncc3)CC2)cc1,18.4 µM (active),12.7%,,
N#C/C(=C\C1=C(N2CCOCC2)C(=C/c2cccc([N+](=O)[O-])c2)/CC1)C(=O)Nc1ccccc1F,2.06 µM (active),1.41%,,
O=C(NC(Cc1ccccc1)C(=O)O)/C(=C/c1cccc(Br)c1)NC(=O)c1ccco1 (stereo not given),1.84 µM (active),,,
CCS(=O)(=O)c1ccc2oc(Nc3ccc(C(C)C)cc3)nc2c1,,2.93%,-3.92% (inactive),
O=S(=O)(c1ccc(Oc2ccccc2)cc1)N1CCOCC1,,,4.76% (inactive),
Cc1ccnc(NS(=O)(=O)c2cccc([N+](=O)[O-])c2)c1,,3.2%,-5.01% (inactive),
Cc1ccc(-c2csc3ncnc(SCC(=O)NCc4ccc5c(c4)OCO5)c23)cc1,,-1.52%,4.42% (inactive),
CC(=O)Nc1cc2cc(NS(=O)(=O)c3ccc(Cl)cc3)ccc2oc1=O,,9.39%,-0.0147% (inactive),
COC(=O)Cc1c(C)nc2nc(NCc3cccc([N+](=O)[O-])c3)[nH]n2c1=O,,22.4%,,inactive
COc1ccc(C(C)=O)cc1COC(=O)c1cc(=O)c2ccccc2o1,18.4 µM (active),5.13%,,
COc1ccc(C(=O)NCCc2c[nH]c3ccccc23)cc1OC,,-1.75%,18% (inactive),
COc1ccc(/C=c2/sc3n(c2=O)C(c2ccccc2OC)C2=C(N=3)c3ccccc3CC2)cc1O (stereo not given),,-22.9%,,inactive
Cc1ccc(S(=O)(=O)Nc2cc(C(C)C)c(O)cc2C)cc1,,-20%,6.78% (inactive),
COC(=O)CCN(C(=O)c1ccc(OC(C)=O)cc1)c1ccccn1,,6.03%,2.15% (inactive),
CCN1CCN(CC(O)COCCOc2ccc(Br)cc2)CC1 (stereo not given),,4.7%,-7.14% (inactive),
C/C=C/c1ccc(OCCn2nnc3ccccc32)c(OC)c1,,1.4%,-26% (inactive),
COC(=O)c1ccc2c(=O)n(CCCCCC(=O)NC(C)C)c(=O)[nH]c2c1,,,20.1% (inactive),
CC(C(=O)NC1CCCC1)N(c1ccc(Oc2ccccc2)cc1)S(C)(=O)=O (stereo not given),,11.4%,15.3% (inactive),
CC(C)Sc1nnc(NC(=O)c2ccc3c(c2)OCO3)s1,,,-3.82% (inactive),
COCCNS(=O)(=O)c1ccc(-c2ccc(Cl)cc2)cc1,,8.47%,-0.344% (inactive),
C/C(=C/Cc1c(O)cc2oc(C)cc(=O)c2c1O)COC1OC(CO)C(O)C(O)C1O (stereo not given),,6.97%,-5.08% (inactive),
O=C(CSc1ncn[nH]1)c1ccc(OC(F)F)cc1,,6.27%,14.1% (inactive),

SMILES,Potency,cell number change,"lipid storage change, negative = inhibition",outcome
CN1CCN(S(=O)(=O)c2csc(C(N)=O)c2)CC1,,,2.59% (inactive),
NC(=O)c1nsc(C(=O)N(Cc2ccco2)C(C(=O)NCc2ccc(F)cc2)c2ccc(O)cc2)c1N (stereo not given),,,,inactive
COc1ccc(C2=NS(=O)(=O)N(C)C(C(=O)Nc3cc(C)ccc3O)=C2)cc1OC,,4.03%,,inactive
Cc1cc(C)cc(NC(=O)CSc2ccc(-c3ccccn3)nn2)c1,,2.31%,-5.08% (inactive),
Cc1ccc(S(=O)(=O)c2cc3c(=O)n4cc(C)ccc4nc3n(CC3CCCO3)c2=N)cc1 (stereo not given),,-5.73%,10.8% (inactive),
O=C(Nc1cccc(OC(=O)c2ccc(Br)o2)c1)c1ccccc1,,11.8%,4.19% (inactive),
Cn1cc(CN2CCC(N3CCNC(=O)CC3)CC2)c(-c2ccccc2F)n1,,-9.69%,,inactive
Cc1ccn2cc(-c3cccc(S(=O)(=O)N4CC(C)OC(C)C4)c3)nc2c1 (stereo not given),,5.5%,-2.61% (inactive),
Cc1onc(-c2ccccc2Cl)c1C(=O)N1CCCCCC1,25.9 µM (active),0.806%,,
CCn1nc(C)c(CN2CCCC(CO)(Cc3ccccc3)C2)c1C (stereo not given),,6.82%,-2.88% (inactive),
Cc1ccc2nc(/C(C#N)=C\c3ccc([N+](=O)[O-])o3)[nH]c2c1,6.51 µM (active),-22.5%,,
CC(=O)C1=C(O)C(=O)N(Cc2ccccc2)C1c1ccccc1F (stereo not given),18.4 µM (active),-6.03%,,
O=C(CSc1ccc(C(F)(F)F)cc1[N+](=O)[O-])N1CCOCC1,,-7.3%,-21.4% (inactive),
CC(=O)NC1=NN(C(C)=O)C(C)(CS(=O)(=O)c2ccc(Cl)cc2)S1 (stereo not given),,-3.99%,5.98% (inactive),
O=C(NCC1CCCO1)C1CCN(C2CCN(C(=O)Cc3ccsc3)CC2)CC1 (stereo not given),,-8.37%,-25.2% (inactive),
Cc1ccnc(NC(=O)CCC(=O)N(CC(=O)NC(C)(C)C)Cc2ccc3c(c2)OCO3)c1,23.1 µM (active),-17.5%,,
Cc1ccc(SCc2nc3ccccc3n2CC(=O)Nc2ccc(Cl)cc2)cc1,11.6 µM (active),-17.3%,,
Cc1ccc(-n2c(C)cc(/C=N/NC(=O)c3ccncc3)c2C)c(C)c1,18.4 µM (active),-26.9%,,
FC(F)(F)c1ccnc(N2CCN(Cc3cnc(-c4ccccc4)[nH]3)CC2)c1,,15%,8.54% (inactive),
C=CCn1c(CCNC(=O)c2cccs2)nnc1SCC(=O)c1cccc([N+](=O)[O-])c1,,21.8%,,inactive
COc1cccc(/C=C2\SC(=S)N(CCCC(=O)N3CCCC3)C2=O)c1,,19.2%,-27.9% (inactive),
O=C(O)C1CCCN1S(=O)(=O)c1ccccc1 (stereo not given),,14%,-1.6% (inactive),
CC(C)CC(NC(=O)c1ccccc1NC(=O)c1ccccc1)C(=O)O (stereo not given),,-8.71%,0.37% (inactive),
O=C(CCC(=O)c1ccc(F)cc1)Nc1cccc(C(F)(F)F)c1,,-4.38%,-22% (inactive),
